Results filed as inconclusive are left out. Where a call stands in place of a potency, no number is given. Activity calls are given as the source filed them. Calls come from the whole dose curve; as a rule, active = well fitted cell-killing curve with a large enough effect in the repeat runs; inconclusive = weak or mixed curves, or effect the other way; inactive = no such curve, though single readings can be large or run the other way. Positions of bridges follow the written chain, without caps; N, C: chain ends. Non-standard residues stand in square brackets, D forms with d. Residues, ends and D or L forms follow the SMILES beside them. ξ: configuration not given here. *: point of attachment. d(aThr) = C[C@@H](O)[C@@H](N)C(=O)O; ξThr(3R) = C[C@@H](O)C(N)C(=O)O; X3 = CC[C@@H](C)CCCCC(=O)*; dDab = NCC[C@@H](N)C(=O)O
Assay: qHTS assay to identify small molecule antagonists of the thyroid receptor (TR) signaling pathway - cell viability counter screen (AID 743064); note: nearly all actives have a fitted effect of over 50% in size
Settings: GH3.TRE-Luc viability, CellTiter-Fluor, 24 h; series mostly up to 70.3 µM
Text: National Center for Advancing Translational Sciences [NCATS]
NIH Chemical Genomics Center [NCGC]
U.S. Environmental Protection Agency [EPA]
National Institutes of Environmental Health Sciences [NIEHS]
National Toxicology Program [NTP]
U.S. Food and Drug Administration [FDA]
Thyroid receptor (TR), a nuclear hormone receptor, plays an important role in development, proliferation, differentiation, metabolism, brain function, and cardiovascular system. […] To profile the Tox21 10K compound library in TR signaling, a cell-based GH3-TRE-Luc assay (GH3.TRE-Luc cell line, developed by the laboratory of Dr. Albertinka J. Murk, Wageningen University) was used to measure the inhibition of TR. GH3 (rat pituitary tumor) cells stably expressing a TR activity sensor consisting of two TR response elements and a luciferase reporter gene. The cytotoxicity of the Tox21 compound library against the GH3.TRE-Luc cell line was tested in parallel by measuring the cell viability using CellTiter-Fluor assay (Promega, Madison, WI) in the same wells.
Tox21 Assay Protocol Summary:
GH3.TRE-Luc cells were dispensed at 1500 cells/4 uL/well into 1536-well white solid bottom plates using a Multidrop Combi dispenser (Thermo Fisher Scientific Inc., Waltham, MA). After the assay plates were incubated at 37 C for 4 hours, 23 nL of library compound or DMSO controls was transferred to the assay plates by a pintool station (Kalypsys, San Diego, CA), followed by addition of 1 ul of T3 (1 nM, final concentration in the wells) to stimulate TR transactivation. The assay plates were incubated at 37 C for 23.5 h, and then 1 uL of CellTiter-Fluor reagent (Promega, Madision, WI) of measuring cytotoxicity was added to each well using a Bioraptr Flying Reagent Dispenser (FRD) workstation (Beckman Coulter, Indianapolis, IN, USA). The plates were incubated at 37C and 5% CO2 for additional 30 min, and fluorescence intensity was measured by a ViewLux plate reader (PerkinElmer, Shelton, CT).
Potency is the fitted concentration of half-maximal effect.

Row | SMILES | Potency
1 | Cc1ncc(COP(=O)(O)O)c(CN)c1O | inactive
2 | O=C(Nc1ccc(O)cc1)c1ccccc1O | inactive
3 | CCCCCCCCCCCCCC[n+]1ccc(C)cc1 | 7.5 µM (active)
4 | CC1=C(/C=C/C(C)=C/C=C/C(C)=C/C=C/C=C(C)/C=C/C=C(C)/C=C/C2=C(C)C(=O)CCC2(C)C)C(C)(C)CCC1=O | inactive
5 | O=C(NNCS(=O)(=O)O)c1ccncc1 | inactive
6 | NCCCNCCCCNC(=O)C(O)NC(=O)CCCCCCN=C(N)N (stereo not given) | inactive
7 | O=C1CSC2(CCN(CCCN3c4ccccc4Sc4ccc(Cl)cc43)CC2)N1 | 10.6 µM (active)
8 | CC1(C)S[C@@H]2[C@H](NC(=O)C(C(=O)Oc3ccc4c(c3)CCC4)c3ccccc3)C(=O)N2[C@H]1C(=O)O (stereo not given in full) | inactive
9 | O=C(O)c1ccc(OCCn2ccnc2)cc1 | inactive
10 | CC(C)C(=O)OCC(=O)[C@@]12O[C@H](C3CCCCC3)O[C@@H]1C[C@H]1[C@@H]3CCC4=CC(=O)C=C[C@]4(C)[C@H]3[C@@H](O)C[C@@]12C | 18.8 µM (active)
11 | CC(C)c1nc(N(C)S(C)(=O)=O)nc(-c2ccc(F)cc2)c1/C=C/C(O)CC(O)CC(=O)O (stereo not given) | inactive
12 | O=[n+]1ccn([O-])c2ccccc21 | inactive
13 | C=C1CC[C@@H]2[C@](C)(CO)[C@H](O)CC[C@@]2(C)[C@@H]1C/C=C1/C(=O)OC[C@H]1O | 21.1 µM (active)
14 | O=C(CCCCCCCCCCCCC1CCCC1)Nc1ccc(S(=O)(=O)c2ccc(NC(=O)CCCCCCCCCCCCC3CCCC3)cc2)cc1 | inactive
15 | CC(C)(C)NCC(O)CSc1nc(-c2ccc(C(N)=O)s2)cs1 (stereo not given) | inactive
16 | O=C(O)COc1ccc(CCNS(=O)(=O)c2ccccc2)s1 | inactive
17 | CC(C)(C)c1ccc(CN2CCN(C(c3ccccc3)c3ccc(Cl)cc3)CC2)cc1 (stereo not given) | 33.5 µM (active)
18 | C[N+]1(C)[C@@H]2CC(OC(=O)C(O)(c3cccs3)c3cccs3)C[C@H]1[C@@H]1O[C@@H]12 (stereo not given in full) | inactive
19 | O=P(O)(O)C(Sc1ccc(Cl)cc1)P(=O)(O)O | inactive
20 | CCCCCCCN(CC)CCCC(O)c1ccc(NS(C)(=O)=O)cc1 (stereo not given) | 23.7 µM (active)

Row | SMILES | Potency
21 | O=C(O)CO.[NH2-].[NH2-].[Pt+2] | inactive
22 | CO[C@H]1C[C@@H]2CC[C@@H](C)[C@@](O)(O2)C(=O)C(=O)N2CCCC[C@H]2C(=O)O[C@H]([C@H](C)C[C@@H]2CC[C@@H](OCCO)[C@H](OC)C2)CC(=O)[C@H](C)/C=C(\C)[C@@H](O)[C@@H](OC)C(=O)[C@H](C)C[C@H](C)/C=C/C=C/C=C/1C | 3.76 µM (active)
23 | CC(/C=C/C=C(\C)C(=O)O[C@@H]1O[C@H](CO[C@@H]2O[C@H](CO)[C@@H](O)[C@H](O)[C@H]2O)[C@@H](O)[C@H](O)[C@H]1O)=C\C=C\C=C(C)\C=C\C=C(/C)C(=O)O[C@@H]1O[C@H](CO[C@@H]2O[C@H](CO)[C@@H](O)[C@H](O)[C@H]2O)[C@@H](O)[C@H](O)[C@H]1O | inactive
24 | C[C@H](CCCC(C)(C)O)[C@H]1CC[C@H]2[C@@H]3CC=C4C[C@@H](O)CC[C@]4(C)[C@H]3CC[C@]12C | inactive
25 | C[C@@H]1C[C@H]2[C@@H]3CCC4=CC(=O)C=C[C@]4(C)[C@@]3(F)[C@@H](O)C[C@]2(C)[C@@]1(O)C(=O)COC(=O)c1cccc(S(=O)(=O)O)c1 | inactive
26 | CCN(CC)c1ccc(N=Nc2ccc(S(=O)(=O)N(C)C)cc2)c(S(=O)(=O)NCC[n+]2ccccc2)c1 | inactive
27 | COc1ccc(-c2noc(CC(=O)O)c2-c2ccc(OC)cc2)cc1 | inactive
28 | CCN(CC)CCOc1ccc2nc(N(C)C)sc2c1 | inactive
29 | C[C@@](Cc1ccc(O)c(O)c1)(NN)C(=O)O | inactive
30 | NC(=O)C[C@@H](N)C(=O)O | inactive
31 | Cc1nc(NS(=O)(=O)c2ccc(N)cc2)nc(C)c1Br | inactive
32 | CSc1nc2cc(Oc3cccc(Cl)c3Cl)c(Cl)cc2[nH]1 | 13.3 µM (active)
33 | CCCCC/C=C\CCC(=O)N[C@H]1[C@H](Oc2c3cc4cc2Oc2ccc(cc2Cl)[C@@H](O[C@@H]2O[C@H](CO)[C@@H](O)[C@H](O)[C@H]2NC(C)=O)[C@@H]2NC(=O)[C@H](NC(=O)[C@@H]4NC(=O)[C@H]4NC(=O)[C@@H](Cc5ccc(c(Cl)c5)O3)NC(=O)[C@H](N)c3ccc(O)c(c3)Oc3cc(O)cc4c3)c3ccc(O)c(c3)-c3c(O[C@H]4O[C@H](CO)[C@@H](O)[C@H](O)[C@@H]4O)cc(O)cc3[C@@H](C(=O)O)NC2=O)O[C@H](CO)[C@@H](O)[C@@H]1O | inactive
34 | COc1ccc(CC2c3cc(OC)c(OC)cc3CC[N+]2(C)CCC(=O)OCCCCCOC(=O)CC[N+]2(C)CCc3cc(OC)c(OC)cc3C2Cc2ccc(OC)c(OC)c2)cc1OC (stereo not given) | inactive
35 | CC(=O)Nc1c(I)c(C(=O)O)c(I)c(N(C)C(C)=O)c1I | inactive
36 | C/C1=C2N=C(/C=C3N=C(/C(C)=C4\[N-]C(C(CC(N)=O)C4(C)CCC(=O)NCC(C)OP(=O)([O-])OC4C(CO)OC(n5cnc6cc(C)c(C)cc65)C4O)C4(C)N=C1C(CCC(N)=O)C4(C)CC(N)=O)C(CCC(N)=O)C\3(C)C)C(CCC(N)=O)C/2(C)CC(N)=O.[CH3-].[Co+3] (stereo not given) | 29.8 µM (active)
37 | C[C@]12CC[C@@H]3c4ccc(O)cc4CC[C@H]3[C@@H]1CC[C@@H]2OP(=O)(O)O | inactive
38 | CN(C)C=Nc1c(I)cc(I)c(CCC(=O)O)c1I | inactive
39 | CC[C@@H](C)CCCCC(=O)N[C@H](CCN)C(=O)N[C@@H](C(=O)N[C@H](CCN)C(=O)N[C@@H]1CCNC(=O)C([C@@H](C)O)NC(=O)[C@@H](CCN)NC(=O)[C@@H](CCN)NC(=O)[C@@H](CC(C)C)NC(=O)[C@@H](Cc2ccccc2)NC(=O)[C@@H](CCN)NC1=O)[C@@H](C)O (stereo partly drawn) (X3-[dDab][d(aThr)][dDab][dDab][dDab][dF][dL][dDab][dDab][ξThr(3R)]; lactam 4-C) | inactive
40 | C=C1C(=O)O[C@H]2[C@H]1CC/C(C)=C\CC[C@@]1(C)O[C@@H]21 | 8.41 µM (active)

From PubChem BioAssay (Tox21)
